This is a sample that favours compounds with a hit; in the whole collection about 3% have one here.
SENP8 block-1 – blocks the human protease SENP8. Q96LD8. purified SENP8, Z-RLRGG-aminoluciferin cleavage, luminescence. inhibition, % at 10 µM. 330,000 tested, 1.2% active; in the data active means inhibition above about 50%
SENP7 inh – blocks the human protease SENP7; Q9BQF6; recombinant SENP7, Z-RLRGG-aminoluciferin luminescence, 40 min; inhibition, % at 5 µM; 330,000 tested, 1.5% active; AID 434973;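 active means inhibition above about 50% at the single test dose, limit read from the data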;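 further: plate controls were DMSO with enzyme for no effect and no enzyme buffer wells for full effect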
SENP8 block-2 – SENP8 (human) protease inhibition; recombinant SENP8, Nedd8 substrate fluorescence; 360,000 tested, 0.64% active; inhibition, % at 20 µM; Q96LD8; in the data active means inhibition mostly above about 40%, no sharp cut-off; inactive means mostly below about 27%
PPC-1+TRAIL kill – compounds killing PPC-1 cancer cells with TRAIL present (potentiator screen, no TRAIL-free arm); 220,000 tested, 0.41% active; PPC-1 cells + TRAIL, ATPLite viability luminescence; AID 1443; cell killing (% activity), % at 4 µM or 5 µM;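 active means cell killing above 50% in the first pass at 4 µM, then a duplicate retest at 5 µM averaging 50% or more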;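 further: plate controls were cells with TRAIL plus DMSO for no effect and medium-only wells lacking cells for full effect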
SENP6 inh – inhibitors of human SENP6 protease. Q9GZR1. 330,000 tested, 1.8% active. Recombinant SENP6 catalytic domain, aminoluciferin luminescence. inhibition, % at 10 µM;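 active means inhibition above about 50% at the single tested dose, limit read from the data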;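 further: plate controls were DMSO wells with enzyme for no effect and DMSO wells lacking enzyme for full effect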
Target sequence (Q9GZR1 628-1112 limits assumed): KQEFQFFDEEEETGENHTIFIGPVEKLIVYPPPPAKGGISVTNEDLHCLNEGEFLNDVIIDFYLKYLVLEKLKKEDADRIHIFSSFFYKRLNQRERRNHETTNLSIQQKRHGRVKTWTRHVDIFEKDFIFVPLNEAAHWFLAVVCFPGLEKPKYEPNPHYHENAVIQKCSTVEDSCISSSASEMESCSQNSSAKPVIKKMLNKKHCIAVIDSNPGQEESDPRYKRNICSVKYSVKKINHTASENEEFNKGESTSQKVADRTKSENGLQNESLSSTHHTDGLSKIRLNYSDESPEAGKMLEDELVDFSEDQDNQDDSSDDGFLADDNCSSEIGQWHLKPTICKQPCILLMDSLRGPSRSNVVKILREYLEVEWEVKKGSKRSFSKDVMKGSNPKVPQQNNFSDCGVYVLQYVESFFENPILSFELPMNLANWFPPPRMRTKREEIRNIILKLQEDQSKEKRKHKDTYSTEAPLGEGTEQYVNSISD
TRAIL sens C8 – sensitizes caspase-8 expressing cells to TRAIL; 360,000 tested, 1% active; inhibition (viability loss, TRAIL sensitization), % at 10 µM; NB7+C8 cells + TRAIL, ATPlite viability luminescence;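 active means compounds causing at least 50% loss of cell viability in the single-dose screen, relative to plate controls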
SENP8 conf – confirmation of human SENP8 protease inhibitors | shares compounds with SENP7 inh | Recombinant SENP8, Z-RLRGG-aminoluciferin luminescence, 60 min | inhibition, % at 12.5 µM | 6,200 tested, 40% active | AID 488912;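 active means mean inhibition across replicates above about 50%, limit read from the data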
SENP6 conf – human SENP6 inhibition, confirmed; inhibition, % at 12.5 µM; recombinant SENP6, Z-RLRGG-aminoluciferin luminescence; shares compounds with SENP7 inh; AID 488915; 6,200 tested, 58% active
SENP7 conf – human SENP7 inhibition, confirmed. shares compounds with SENP7 inh. recombinant SENP7, Z-RLRGG-aminoluciferin luminescence, 40 min. inhibition, % at 12.5 µM. 6,200 tested, 69% active. AID 488917
Casp3 select – selectivity test for SENP inhibitors: human caspase-3 inhibition; shares compounds with SENP7 inh; purified caspase-3, Z-DEVD-aminoluciferin luminescence, 60 min; inhibition, % at 12.5 µM; 6,200 tested, 60% active;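 active means mean inhibition above about 50%, limit read from the data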;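 further: plate controls were enzyme with DMSO for no effect and wells without caspase-3 for full effect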
Luc interf – interferes with luciferase luminescence in SENP counter-screen. shares compounds with SENP7 inh. Pre-incubated SENP8/Z-RLRGG-aminoluciferin, luciferase luminescence interference. inhibition, % at 12.5 µM. 6,200 tested, 39% active;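 active means mean inhibition above about 50% when retested at one dose, limit read from the data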;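 further: plate controls were DMSO wells with completed reaction for no effect and substrate without enzyme for full effect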
* marks the source's active call; other numbers are inactive results; x = no result given.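 How the source made its calls, unless noted: active means mean inhibition above about 50% in the one-dose retest (limit read from the data); inactive means the rest.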

SMILES	SENP8 block-1	SENP7 inh	SENP8 block-2	PPC-1+TRAIL kill	SENP6 inh	TRAIL sens C8	SENP8 conf	SENP6 conf	SENP7 conf	Casp3 select	Luc interf
O=C(O)c1ccc2nc(-c3ccccc3)sc2c1	94*	100*	-8	22	98*	18	98*	99*	102*	96*	98*
ClC(=C\c1ccccc1)/C=N/N1CCN(c2ccccn2)CC1	-13	54*	8	33	26	-16	5	6	17	31	5
O=C(Nc1ccccc1Cl)c1cc(C2CCCN(S(=O)(=O)c3cccs3)C2)on1 (stereo unspecified)	x	x	4	x	x	-5	x	x	x	x	x
Cn1cccc1C(=O)N/N=C/c1c(Cl)cccc1Cl	76*	83*	4	x	79*	2	83*	82*	72*	91*	26
O=C(Nc1ccc(OC(F)F)c(Cl)c1)c1ccccn1	79*	85*	12	18	85*	25	74*	75*	95*	68*	27
COC(=O)c1sccc1NC(=O)Cc1ccc(OC)c(OC)c1	-8	0	15	6	-1	-4	x	x	x	x	x
c1csc(-c2ccc(N3CCOCC3)nn2)c1	42	67*	-52	x	54*	60*	57*	56*	86*	88*	63*
CCOC(=O)C1=C(O)/C(=C/c2ccc(-c3ccccc3C(=O)O)o2)SC1=Nc1ccc(C)cc1	x	x	-129	x	x	9	x	x	x	x	x
c1ccc2c(Nc3nnc(-c4ccncc4)s3)cccc2c1	46	3	-105	18	61*	30	15	51*	81*	48	5
Cc1ccc(C(=O)Nc2nc3ccccc3[nH]2)cc1	93*	97*	-3	x	93*	93*	10	8	-4	48	10
Cn1c(=O)c2c(SCC(=O)Nc3ccccc3F)nc(-c3ccccc3F)nc2n(C)c1=O	-6	13	-34	x	-17	10	x	x	x	x	x
C/C(=N\NC(=O)c1cc2ccccc2cc1O)c1cccs1	86*	89*	-45	x	93*	53*	12	94*	101*	96*	34
COc1ccc(NC(=O)c2cc3cc(OC)ccc3oc2=N)cc1	-6	-1	6	17	-16	12	x	x	x	x	x
O=C(c1ccc(-n2cncn2)c([N+](=O)[O-])c1)N1CCN(S(=O)(=O)c2ccc(Cl)cc2)CC1	2	0	14	x	0	8	x	x	x	x	x
Nc1ccc(-c2nc3ccccc3o2)cc1	55*	67*	-290	x	60*	20	70*	65*	90*	70*	71*
Cc1[nH]nc(Nc2ccc(C(C)C)cc2)c1[N+](=O)[O-]	39	16	15	28	51*	22	42	39	77*	25	13
O=C(Nc1ccc(N2CCCC2=O)cc1)c1cccc(F)c1	72*	89*	-4	24	81*	30	-12	16	62*	70*	49
CC(C)n1cnc2cc(NCc3ccccn3)ccc21	1	4	-16	24	-1	-4	x	x	x	x	x
Cc1nc(C2COc3ccccc3O2)sc1C(=O)O (stereo unspecified)	84*	80*	3	12	88*	0	90*	91*	99*	97*	88*
O=C1c2ccccc2C(=O)C1c1nccc2ccccc12	59*	96*	34	-3	97*	89*	87*	81*	98*	92*	29
CCOC(=O)[C@@H](NC(=O)CC[C@H]1O[C@@H](n2cc(C)c(=O)[nH]c2=O)C[C@@H]1O)C(C)C	x	x	-14	x	x	4	x	x	x	x	x
Cc1cccc(C(=O)OCC(=O)N2CCCC2=O)c1O	-12	-8	-4	x	2	-18	x	x	x	x	x
COc1ccc(C(=O)Nc2cc(Cl)ccc2OC(=O)c2ccc(OC)cc2)cc1	33	55*	4	28	57*	37	11	12	35	54*	16
CC(=O)Nc1ccc(NC(=O)Nc2ccc3c(c2)N(C)C(=O)CS3)cc1	-4	0	8	-4	2	6	x	x	x	x	x
CC(=O)N1N=C(c2cccc([N+](=O)[O-])c2)OC1c1ccc(Br)cc1 (stereo unspecified)	-8	3	17	-4	-13	9	x	x	x	x	x
SMILES	SENP8 block-1	SENP7 inh	SENP8 block-2	PPC-1+TRAIL kill	SENP6 inh	TRAIL sens C8	SENP8 conf	SENP6 conf	SENP7 conf	Casp3 select	Luc interf
Cc1cccc(NC(=O)CC2Nc3cccc4cccc(c34)NC2=O)c1 (stereo unspecified)	76*	67*	-40	-18	83*	1	12	9	-1	1	1
CSc1nsc(/C=C/Nc2ccc(Cl)cc2)c1C#N	23	7	-220	5	55*	-11	-11	-5	2	2	-2
O=C(Nc1scc(-c2cccs2)c1C(=O)O)c1cccs1	76*	-8	-127	17	87*	-9	-20	80*	95*	80*	85*
CCc1cc2c(=O)c(-c3ccc4c(c3)OCCO4)coc2cc1OC(=O)c1ccco1	1	73*	-7	36	25	71*	-11	-5	0	18	5
COc1cccc(/C=N/Nc2c(Cl)cncc2Cl)c1O	66*	62*	15	x	76*	9	74*	71*	90*	65*	72*
N#C/C(=C(/O)c1ccco1)c1nc2ccccc2s1	81*	57*	-36	14	90*	8	91*	91*	100*	91*	74*
CCc1noc(C)c1C(=O)N(CC)CC(=O)Nc1cc(Cl)ccc1C	-4	1	26	x	17	-2	x	x	x	x	x
Cc1ccc2nc(SCC(=O)NCCCN3CCCC3=O)[nH]c2c1	2	1	4	x	11	-9	x	x	x	x	x
CCOc1cc(/C=C2\C(=O)N(c3nc(-c4ccc(Br)cc4)cs3)N=C2c2ccccc2)ccc1O	5	-2	27	10	51*	25	10	7	-3	-2	-1

Screening results (PubChem)
